Laboratory results taken from the supplement of paper PMC12494721.
Structures can show the parent of a compound that is named as a salt.

Experiments:
Settings in all cases: 20 µM; incubation time: 27 h, anaerobic, 37 °C;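 for the amine columns active = adjusted P below 0.05 in both replicates with a change the same way and a mean fold change under 0.8 or over 1.25; inactive = the rest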
[1] = test system: Clostridium sporogenes DSM 1664; assay: growth (OD595) fold change vs plate DMSO controls (fold change (ratio)); higher = more growth
Outline: (§1)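 The 96-well mGAM cultures had been kept anaerobic for 27 h at 37 °C before being shaken and read at 595 nm. Blank subtraction, compound background correction with 20 µM compound solutions in water, and a calibration factor of 5 turned the readings into OD. Growth is given as the fold change versus the median of plate DMSO controls. Fold changes above 1.5 were set to NA, and the values are means of 2 biological replicates.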

Escherichia coli IAI1 [2] = assay: as above
Outline: as §1

[3] = test system: Klebsiella aerogenes DSM 30053; assay: as above
Outline: as §1

[4] = test system: Ruminococcus gnavus DSM 108212; assay: as above
Outline: as §1

[5] = test system: Klebsiella aerogenes DSM 30053; assay: fold change of Histamine concentration vs plate DMSO controls (fold change (ratio)); higher = more amine produced, active = hit call of the paper (significant change in both replicates, either direction)
Outline: (§2)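 Amine values are fold changes relative to DMSO-only wells on the same plate. They derive from 27 h, 37 °C anaerobic mGAM cultures of four gut bacterial strains in 80 µL wells, dosed at 20 µM final, or 50 µM final for sweeteners. Extraction of the whole culture, LC–triple-quadrupole MS in dynamic MRM mode, external calibration curves and within-batch drift correction were used, with 2 biological replicates averaged.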

[6] = test system: Clostridium sporogenes DSM 1664; assay: fold change of Tryptamine concentration vs plate DMSO controls (fold change (ratio)); higher = more amine produced, active = hit call of the paper (significant change in both replicates, either direction)
Outline: as §2

[7] = test system: Ruminococcus gnavus DSM 108212; assay: as above
Outline: as §2

Escherichia coli IAI1 [8] = assay: fold change of Putrescine concentration vs plate DMSO controls (fold change (ratio)); higher = more amine produced, active = hit call of the paper (significant change in both replicates, either direction)
Outline: as §2

[9] = test system: Klebsiella aerogenes DSM 30053; assay: as above
Outline: as §2

Escherichia coli IAI1 [10] = assay: fold change of Cadaverine concentration vs plate DMSO controls (fold change (ratio)); higher = more amine produced, active = hit call of the paper (significant change in both replicates, either direction)
Outline: as §2

[11] = test system: Klebsiella aerogenes DSM 30053; assay: as above
Outline: as §2

[12] = test system: Ruminococcus gnavus DSM 108212; assay: fold change of 2-Phenylethylamine concentration vs plate DMSO controls (fold change (ratio)); higher = more amine produced, active = hit call of the paper (significant change in both replicates, either direction)
Outline: as §2

SMILES	growth [1]	growth (Escherichia coli IAI1 [2])	growth [3]	growth [4]	fold change of Histamine concentration [5]	fold change of Tryptamine concentration [6]	fold change of Tryptamine concentration [7]	fold change of Putrescine concentration (Escherichia coli IAI1 [8])	fold change of Putrescine concentration [9]	fold change of Cadaverine concentration (Escherichia coli IAI1 [10])	fold change of Cadaverine concentration [11]	fold change of 2-Phenylethylamine concentration [12]
O=C(NCNC(=O)NC1C(=O)NC(=O)N1CO)NC1C(=O)NC(=O)N1CO (stereo unspecified) [Imidurea]	1.05	1.06	0.987	1.19	1.02 (inactive)	0.998 (inactive)	1.01 (inactive)	1.01 (inactive)	1 (inactive)	1 (inactive)	0.994 (inactive)	1 (inactive)
CCC(C)c1ccccc1OC(=O)NC (stereo unspecified)	1.06	0.988	1.09	1.01	0.948 (inactive)	0.949 (inactive)	1.01 (inactive)	1.05 (inactive)	1.01 (inactive)	0.972 (inactive)	1 (inactive)	1.03 (inactive)
Cc1cc(C2CC2)nc(Nc2ccccc2)n1	0.944	1.01	0.977	0.987	1.04 (inactive)	0.966 (inactive)	0.968 (inactive)	0.975 (inactive)	0.972 (inactive)	1.01 (inactive)	0.99 (inactive)	1.2 (inactive)
CCC(C)(C)C(=O)OC1=C(c2ccc(Cl)cc2Cl)C(=O)OC12CCCCC2	1.09	1.08	1.01	1.05	0.967 (inactive)	1.05 (inactive)	1.03 (inactive)	1.02 (inactive)	0.996 (inactive)	0.997 (inactive)	1.03 (inactive)	1.05 (inactive)
C1=Cc2cccc3cccc1c23 [Acenaphthylene]	0.849	1.03	0.96	1.15	1.02 (inactive)	0.962 (inactive)	0.991 (inactive)	1.02 (inactive)	1 (inactive)	1.02 (inactive)	0.985 (inactive)	0.996 (inactive)
CCOC(=O)CC(SP(=S)(OC)OC)C(=O)OCC (stereo unspecified)	0.873	1.03	1.01	0.941	0.998 (inactive)	1.06 (inactive)	1.02 (inactive)	1.01 (inactive)	0.994 (inactive)	0.997 (inactive)	0.993 (inactive)	1 (inactive)
COc1ccc(-c2ccccc2)cc1NNC(=O)OC(C)C	1.14	0.997	1	1.12	0.998 (inactive)	0.997 (inactive)	0.968 (inactive)	0.991 (inactive)	1 (inactive)	1.03 (inactive)	0.984 (inactive)	0.922 (inactive)
CN1C(=O)COc2c(C(=O)NC3CN4CCC3CC4)cc(Cl)cc21 (stereo unspecified) [Azasetron hydrochloride]	0.734	0.55	0.585	0.0388	1.03 (inactive)	0.992 (inactive)	1.02 (inactive)	0.507 (inactive)	0.996 (inactive)	0.512 (inactive)	0.982 (inactive)	0.986 (inactive)
Fc1ccc([C@]2(Cn3cncn3)O[C@H]2c2ccccc2Cl)cc1 (racemic)	0.97	1.01	0.994	1.04	0.991 (inactive)	1.06 (inactive)	0.967 (inactive)	0.935 (inactive)	0.954 (inactive)	1.03 (inactive)	0.982 (inactive)	1.02 (inactive)
CC(C)c1c(CN(C)C(C)Cc2ccccc2)n(C)n(-c2ccccc2)c1=O (stereo unspecified) [Famprofazone]	1.02	1.15	1.06	1.05	0.986 (inactive)	0.954 (inactive)	1.06 (inactive)	1.03 (inactive)	1.02 (inactive)	0.998 (inactive)	1.01 (inactive)	1.02 (inactive)
CC(NC(C)(C)C)C(=O)c1cccc(Cl)c1 (stereo unspecified) [Bupropion hydrochloride]	0.957	1.01	0.949	1.02	1.08 (inactive)	0.987 (inactive)	1.08 (inactive)	1.02 (inactive)	0.995 (inactive)	1 (inactive)	0.97 (inactive)	1.12 (inactive)
C1CCc2nnnn2CC1 [Pentylenetetrazole]	1.14	0.976	1	0.873	0.957 (inactive)	0.963 (inactive)	0.836 (inactive)	0.994 (inactive)	0.975 (inactive)	1.01 (inactive)	0.998 (inactive)	0.876 (inactive)
c1ccc2c(c1)Nc1ccccc1S2 [Phenothiazine]	1.09	0.906	0.937	1.02	0.931 (inactive)	0.995 (inactive)	1.01 (inactive)	0.944 (inactive)	0.953 (inactive)	1.03 (inactive)	0.973 (inactive)	0.974 (inactive)
